From the supplement of paper PMC11001985

compound: C#CCNC(=O)CCSSCCC(=O)NCCc1ccc(C=O)c(C=O)c1; assay: lysine labeling ratio R10:1 (500 µM / 50 µM probe), SILAC-ABPP in living cells; higher = lower intrinsic lysine reactivity toward the probe, active = 2 or less; conditions: HeLa; probe concentrations 500 vs 50 µM
In short: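 R, given per lysine, is the filtered median high-probe/low-probe MS1 peptide ratio, with the median then taken across forward and reverse replicates. Cells were living SILAC light and heavy HeLa cells in PBS at room temperature, labelled with 50 µM or 500 µM of an alkyne-tagged, disulfide-linked lysine probe. The ceiling applied is 20.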

Chain of UniProt Q14974 (Q14974 whole entry): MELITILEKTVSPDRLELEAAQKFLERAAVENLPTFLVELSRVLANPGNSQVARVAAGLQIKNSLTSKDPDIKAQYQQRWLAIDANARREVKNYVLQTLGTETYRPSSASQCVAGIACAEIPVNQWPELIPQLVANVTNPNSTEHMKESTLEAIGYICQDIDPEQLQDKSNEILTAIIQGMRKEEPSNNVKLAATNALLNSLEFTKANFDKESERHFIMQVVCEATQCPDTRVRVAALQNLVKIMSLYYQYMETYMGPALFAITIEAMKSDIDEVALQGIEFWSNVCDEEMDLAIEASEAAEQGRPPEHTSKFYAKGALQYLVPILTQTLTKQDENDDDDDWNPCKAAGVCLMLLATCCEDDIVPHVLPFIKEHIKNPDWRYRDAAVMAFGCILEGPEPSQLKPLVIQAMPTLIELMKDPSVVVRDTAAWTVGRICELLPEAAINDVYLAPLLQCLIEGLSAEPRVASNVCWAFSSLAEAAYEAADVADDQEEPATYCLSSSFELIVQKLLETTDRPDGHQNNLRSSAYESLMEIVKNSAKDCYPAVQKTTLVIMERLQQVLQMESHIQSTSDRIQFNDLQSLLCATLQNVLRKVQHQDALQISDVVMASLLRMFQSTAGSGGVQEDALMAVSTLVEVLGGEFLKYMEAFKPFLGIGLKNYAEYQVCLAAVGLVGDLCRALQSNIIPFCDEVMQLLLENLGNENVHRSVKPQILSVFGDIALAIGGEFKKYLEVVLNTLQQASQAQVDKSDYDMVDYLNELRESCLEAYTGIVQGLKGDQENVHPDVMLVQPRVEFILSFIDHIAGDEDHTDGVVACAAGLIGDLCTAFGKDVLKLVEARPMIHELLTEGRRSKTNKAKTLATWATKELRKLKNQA
Chain of UniProt P00533 (P00533 whole entry): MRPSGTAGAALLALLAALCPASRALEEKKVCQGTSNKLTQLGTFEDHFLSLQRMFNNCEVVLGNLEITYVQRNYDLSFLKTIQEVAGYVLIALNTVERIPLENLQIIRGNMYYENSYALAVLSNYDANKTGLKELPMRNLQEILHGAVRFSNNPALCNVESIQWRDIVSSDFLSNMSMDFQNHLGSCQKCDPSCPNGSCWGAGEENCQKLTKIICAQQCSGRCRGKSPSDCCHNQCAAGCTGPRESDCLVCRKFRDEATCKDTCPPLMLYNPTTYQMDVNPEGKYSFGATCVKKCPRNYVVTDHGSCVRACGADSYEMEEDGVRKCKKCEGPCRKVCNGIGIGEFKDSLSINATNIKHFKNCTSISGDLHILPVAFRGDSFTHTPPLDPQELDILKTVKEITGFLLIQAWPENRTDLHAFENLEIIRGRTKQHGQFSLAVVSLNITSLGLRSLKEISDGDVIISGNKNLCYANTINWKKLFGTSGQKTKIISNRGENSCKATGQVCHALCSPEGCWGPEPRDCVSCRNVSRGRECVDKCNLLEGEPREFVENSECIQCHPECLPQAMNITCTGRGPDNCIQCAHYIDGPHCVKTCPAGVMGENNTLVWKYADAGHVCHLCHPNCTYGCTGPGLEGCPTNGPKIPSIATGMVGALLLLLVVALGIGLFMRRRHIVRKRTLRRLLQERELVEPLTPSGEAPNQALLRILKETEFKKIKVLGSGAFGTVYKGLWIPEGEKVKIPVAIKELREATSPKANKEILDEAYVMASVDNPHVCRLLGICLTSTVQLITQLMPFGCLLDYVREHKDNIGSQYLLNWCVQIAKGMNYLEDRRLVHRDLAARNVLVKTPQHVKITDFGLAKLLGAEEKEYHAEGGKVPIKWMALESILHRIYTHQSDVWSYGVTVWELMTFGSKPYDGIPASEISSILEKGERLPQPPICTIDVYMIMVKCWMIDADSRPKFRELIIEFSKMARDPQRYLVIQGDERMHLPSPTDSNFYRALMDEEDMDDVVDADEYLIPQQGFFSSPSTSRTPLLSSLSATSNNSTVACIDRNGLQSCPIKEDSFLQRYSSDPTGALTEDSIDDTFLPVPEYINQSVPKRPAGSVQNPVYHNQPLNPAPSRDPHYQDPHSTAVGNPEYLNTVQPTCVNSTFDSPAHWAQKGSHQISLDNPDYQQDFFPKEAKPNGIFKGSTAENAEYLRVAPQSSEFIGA
Chain of UniProt Q00610 (Q00610 whole entry): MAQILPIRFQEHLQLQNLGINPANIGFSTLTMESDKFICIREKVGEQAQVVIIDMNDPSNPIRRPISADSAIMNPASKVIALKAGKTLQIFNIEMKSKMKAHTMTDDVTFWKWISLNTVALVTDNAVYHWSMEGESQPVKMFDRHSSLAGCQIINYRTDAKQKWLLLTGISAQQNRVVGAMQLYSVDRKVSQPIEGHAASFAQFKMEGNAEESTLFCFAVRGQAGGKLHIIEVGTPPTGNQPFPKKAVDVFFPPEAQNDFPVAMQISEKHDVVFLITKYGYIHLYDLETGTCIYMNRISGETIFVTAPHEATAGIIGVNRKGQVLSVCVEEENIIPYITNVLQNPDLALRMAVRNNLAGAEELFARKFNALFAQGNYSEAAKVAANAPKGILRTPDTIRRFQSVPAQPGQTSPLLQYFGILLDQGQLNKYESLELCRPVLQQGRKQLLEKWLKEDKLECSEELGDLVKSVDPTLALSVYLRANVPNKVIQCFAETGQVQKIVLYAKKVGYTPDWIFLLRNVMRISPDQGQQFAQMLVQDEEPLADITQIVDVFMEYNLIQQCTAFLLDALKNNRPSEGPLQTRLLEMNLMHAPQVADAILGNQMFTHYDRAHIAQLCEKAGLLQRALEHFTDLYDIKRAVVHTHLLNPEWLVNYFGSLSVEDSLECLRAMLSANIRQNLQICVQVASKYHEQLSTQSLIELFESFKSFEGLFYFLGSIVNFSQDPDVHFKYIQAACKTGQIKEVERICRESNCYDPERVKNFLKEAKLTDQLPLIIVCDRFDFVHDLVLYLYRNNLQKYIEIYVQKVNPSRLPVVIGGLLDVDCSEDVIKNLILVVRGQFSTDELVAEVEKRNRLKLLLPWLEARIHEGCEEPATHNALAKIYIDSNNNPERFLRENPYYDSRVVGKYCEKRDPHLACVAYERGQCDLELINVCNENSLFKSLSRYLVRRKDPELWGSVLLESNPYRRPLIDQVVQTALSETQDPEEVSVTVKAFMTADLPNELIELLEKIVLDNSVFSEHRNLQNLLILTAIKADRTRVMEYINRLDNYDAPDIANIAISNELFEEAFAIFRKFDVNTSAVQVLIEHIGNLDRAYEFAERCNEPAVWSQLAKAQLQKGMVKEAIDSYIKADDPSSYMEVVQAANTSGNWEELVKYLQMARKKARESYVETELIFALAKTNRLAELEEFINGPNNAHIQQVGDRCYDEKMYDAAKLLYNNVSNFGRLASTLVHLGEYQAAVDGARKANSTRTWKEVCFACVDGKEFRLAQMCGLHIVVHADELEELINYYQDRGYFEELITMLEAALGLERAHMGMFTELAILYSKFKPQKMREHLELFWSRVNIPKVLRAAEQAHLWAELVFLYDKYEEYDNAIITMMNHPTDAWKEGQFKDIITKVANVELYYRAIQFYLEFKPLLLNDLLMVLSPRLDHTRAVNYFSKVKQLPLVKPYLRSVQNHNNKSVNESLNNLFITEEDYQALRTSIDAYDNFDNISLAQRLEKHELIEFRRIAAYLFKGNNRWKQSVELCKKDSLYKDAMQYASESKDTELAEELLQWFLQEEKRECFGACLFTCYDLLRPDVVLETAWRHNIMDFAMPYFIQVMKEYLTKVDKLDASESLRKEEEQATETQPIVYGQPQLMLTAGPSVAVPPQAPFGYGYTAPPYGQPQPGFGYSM
Chain of UniProt P43121 (P43121 whole entry): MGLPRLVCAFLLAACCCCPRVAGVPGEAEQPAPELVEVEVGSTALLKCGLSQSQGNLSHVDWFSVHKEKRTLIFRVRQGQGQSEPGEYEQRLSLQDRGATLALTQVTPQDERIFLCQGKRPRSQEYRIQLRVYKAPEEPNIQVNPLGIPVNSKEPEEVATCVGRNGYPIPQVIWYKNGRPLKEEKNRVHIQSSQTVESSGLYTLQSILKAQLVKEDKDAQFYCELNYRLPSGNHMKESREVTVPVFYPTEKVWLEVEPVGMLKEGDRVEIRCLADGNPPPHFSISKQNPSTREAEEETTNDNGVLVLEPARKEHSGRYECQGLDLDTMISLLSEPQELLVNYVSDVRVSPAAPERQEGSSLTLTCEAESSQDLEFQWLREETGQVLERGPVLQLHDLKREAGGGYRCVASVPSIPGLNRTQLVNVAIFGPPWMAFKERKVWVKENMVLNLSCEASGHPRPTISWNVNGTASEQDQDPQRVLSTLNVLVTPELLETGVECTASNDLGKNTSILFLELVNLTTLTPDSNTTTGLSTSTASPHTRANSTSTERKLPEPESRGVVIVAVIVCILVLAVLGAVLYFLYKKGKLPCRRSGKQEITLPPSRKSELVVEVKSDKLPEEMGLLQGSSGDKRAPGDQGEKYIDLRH
Chain of UniProt P01008 (P01008 whole entry): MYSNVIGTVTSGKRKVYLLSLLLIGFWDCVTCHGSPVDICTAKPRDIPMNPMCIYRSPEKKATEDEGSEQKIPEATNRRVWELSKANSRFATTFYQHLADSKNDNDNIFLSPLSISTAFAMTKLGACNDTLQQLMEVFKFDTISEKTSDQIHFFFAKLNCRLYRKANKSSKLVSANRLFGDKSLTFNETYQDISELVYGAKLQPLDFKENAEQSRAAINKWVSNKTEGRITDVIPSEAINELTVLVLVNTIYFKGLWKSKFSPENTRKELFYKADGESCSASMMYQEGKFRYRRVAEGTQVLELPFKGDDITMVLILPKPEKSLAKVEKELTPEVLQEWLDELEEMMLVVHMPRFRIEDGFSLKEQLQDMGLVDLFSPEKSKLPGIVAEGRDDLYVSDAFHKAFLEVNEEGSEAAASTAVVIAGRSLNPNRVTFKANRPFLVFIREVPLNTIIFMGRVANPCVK
Chain of UniProt Q9H910 (Q9H910 whole entry): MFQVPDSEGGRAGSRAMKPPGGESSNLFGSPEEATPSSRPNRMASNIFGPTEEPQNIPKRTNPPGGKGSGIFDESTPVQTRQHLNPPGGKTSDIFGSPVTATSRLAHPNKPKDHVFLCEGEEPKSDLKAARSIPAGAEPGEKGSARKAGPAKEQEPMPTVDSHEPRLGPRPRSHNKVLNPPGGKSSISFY

| Target | lysine labeling ratio R10:1 |
| --- | --- |
| MYH9 (lysine site: K1024) (UniProt P35579) | 1.84 (active) |
| RTN4 (lysine site: K1104) (UniProt Q9NQC3) | 1.32 (active) |
| CLTC (lysine site: K637) (UniProt Q00610) | 2.63 (inactive) |
| UniProt Q9NYQ6 (lysine site: K2118) | 2.31 (inactive) |
| NUCB1 (lysine site: K205) (UniProt Q02818) | 4.75 (inactive) |
| SERPINC1 (lysine site: K260) (UniProt P01008) | 5.6 (inactive) |
| UniProt O60245 (lysine site: K484) | 1.3 (active) |
| JPT2 (lysine site: K67) (UniProt Q9H910) | 4.42 (inactive) |
| TLN1 (lysine site: K357) (UniProt Q9Y490) | 1.16 (active) |
| KPNB1 (lysine site: K867) (UniProt Q14974) | 1.36 (active) |
| MCAM (lysine site: K119) (UniProt P43121) | 11.1 (inactive) |
| DDX23 (lysine site: K196) (UniProt Q9BUQ8) | 1.64 (active) |
| UniProt Q15149 (lysine site: K581) | 3.7 (inactive) |
| EGFR (lysine site: K500) (UniProt P00533) | 12.8 (inactive) |
| AGRN (lysine site: K1368) (UniProt O00468) | 1.88 (active) |
| FLOT1 (lysine site: K220) (UniProt O75955) | 2.84 (inactive) |
| CD109 (lysine site: K86) (UniProt Q6YHK3) | 1.68 (active) |
